# Results taken from PubChem BioAssay AID504401 (The Scripps Research Institute Molecular Screening Center, 2011).
# A number with no mark means an inactive call. How the calls were made is not given here.
# System: Rolipram
# Experiment: CYP450 and receptor off-target profile – biochemical, Ricerca HitProfilingScreen, selectivity assay for GPR7 antagonist project, late-stage follow-up (AID 504401)
# Conditions: Ricerca radioligand binding and CYP450 panel, at 10 µM, active compounds read high
smiles,measurement,value
COc1ccc(Oc2c(Cl)cnn(-c3cc(C)cc(C)c3)c2=O)cc1,inhibition,22%
